# PubChem BioAssay
# Activity calls are given as the source filed them. Unless noted, no rule for the calls is given here.
# How the values were obtained:
# [1] = test system: Wnt5a (protein binding on small-molecule microarray); test: Wnt5a binders on small-molecule microarray, primary screen, biophysical, 635/667 nm fluorescence (AID 1142); settings: 635 nm fluorescence, higher = more signal;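 also: fluorescence read at 667 nm with signal to noise per printed feature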
# [2] = cell viability in Huh7 cells, primary screen, cytotoxicity control for HCV replication inhibitor project, CellTiter-Glo luminescence, basal, 48 h (AID 1143); settings: Huh7 HCV replicon, higher = more signal, called active from +8 up or from −8 down;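 also: Huh7 hepatoma cells carrying a hepatitis C replication reporter with no stimulus; test concentration not given here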
# [3] = P. aeruginosa biofilm formation inhibitors, primary screen, PAO1 strain, BacTiter-Glo luminescence, LB-PBS (AID 1144); settings: 12 h, higher = more signal
# [4] = CREB reporter modulators without forskolin, primary screen, cell-based, PC12, CRE-LacZ reporter, unstimulated (AID 1145); settings: no forskolin, luminescence, 4.5 h, higher = more signal, called active from +8 up or from −8 down
# [5] = CREB reporter modulators under forskolin, primary screen, cell-based, PC12, CRE-LacZ reporter, forskolin-stimulated (AID 1146); settings: luminescence, 4.5 h, higher = more signal, called active from +8 up or from −8 down;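 also: PC12 cells with 6xCRE LacZ reporter stimulated by forskolin 10 µM; beta-galactosidase reporter signal reflecting CREB driven transcription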
# [6] = target: Streptavidin (Streptomyces avidinii) (UniProt P22629); test: streptavidin binders on small-molecule microarray, primary screen, artefact control for SMM compound annotation, biophysical, 635/667 nm fluorescence (AID 1147); settings: streptavidin binding, higher = more signal;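 also: signal reflects streptavidin binding to arrayed compounds as a control protein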
# Sequence of Streptavidin (Streptomyces avidinii) (P22629 whole entry, looked up): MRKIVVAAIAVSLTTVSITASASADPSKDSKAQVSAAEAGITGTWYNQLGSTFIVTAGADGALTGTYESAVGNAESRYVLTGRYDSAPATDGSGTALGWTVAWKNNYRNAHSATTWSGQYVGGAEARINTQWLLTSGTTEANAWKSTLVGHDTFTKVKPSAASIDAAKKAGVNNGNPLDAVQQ
# [7] = small-molecule binders of probe aInhba, primary screen, biochemical, small-molecule microarray, 635/667 nm fluorescence (AID 1148); settings: higher = more signal;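 also: score merges 667nm spot fluorescence with signal-to-noise for antibody binding to printed compounds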
# Torsin-1A (Homo sapiens) [8] = target: Torsin-1A (Homo sapiens) (UniProt O14656); test: torsin A binders from cell lysate, primary screen, small-molecule microarray, wild-type, 635/667 nm (AID 1149); settings: COS7 hTOR1A-WT lysate, 635 nm fluorescence, higher = more signal
# Sequence of Torsin-1A (Homo sapiens) (O14656 whole entry, looked up): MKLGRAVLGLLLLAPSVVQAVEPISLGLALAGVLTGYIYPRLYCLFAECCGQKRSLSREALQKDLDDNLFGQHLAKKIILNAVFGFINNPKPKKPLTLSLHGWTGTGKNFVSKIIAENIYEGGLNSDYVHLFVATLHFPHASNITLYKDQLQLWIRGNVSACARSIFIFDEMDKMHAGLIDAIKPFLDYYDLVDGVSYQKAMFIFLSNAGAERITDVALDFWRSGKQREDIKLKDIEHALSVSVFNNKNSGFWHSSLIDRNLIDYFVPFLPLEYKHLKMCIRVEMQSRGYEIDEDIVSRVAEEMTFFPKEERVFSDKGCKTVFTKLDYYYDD
# Torsin-1A (Homo sapiens) [9] = target: Torsin-1A (Homo sapiens) (UniProt O14656); test: small-molecule binders of mutant TOR1A in lysate, primary screen, cell lysate, small-molecule microarray, COS7 lysate, 635/667 nm fluorescence (AID 1150); settings: COS7 hTOR1A mutant lysate, 635 nm fluorescence, higher = more signal;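 also: score pools 667 nm emission and signal to noise measuring lysate protein binding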
# [10] = test system: Sonic hedgehog protein (Shh); test: small-molecule binders of Shh protein, primary screen, biochemical, small-molecule microarray, 635/667 nm fluorescence (AID 1151); settings: small-molecule microarray binding, 635 nm fluorescence; higher = more signal;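 also: Shh protein binding to compounds spotted on small-molecule microarray slides; score combines spot fluorescence intensity with signal-to-noise across triplicate slides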
Compound,composite z-score [1],z-score [2],z-score [3],z-score [4],z-score [5],composite z-score [6],composite z-score [7],composite z-score (Torsin-1A (Homo sapiens) [8]),composite z-score (Torsin-1A (Homo sapiens) [9]),composite z-score [10]
C#CCCCON=C1C[C@@H](O)[C@@H](O)[C@@H]2[C@@H]3C(=O)N(c4ccc(F)cc4F)C(=O)[C@@H]3CC[C@H]12,0.166,-1.71 (inactive),-0.203 (inactive),-0.475 (inactive),0.278 (inactive),-0.222,-0.183,0.696,1.31,0.782
O=C(NN=C1C[C@@H](O)[C@@H](O)[C@@H]2[C@@H]3C(=O)N(C4CCCCC4)C(=O)[C@@H]3CC[C@@H]12)OCc1ccccc1,-0.03,0.0845 (inactive),1.15 (inactive),1.79 (inactive),0.0171 (inactive),-0.225,-0.384,0.205,-0.0666,-0.364
O=c1n(Cc2cc3c(cc2Cl)OCO3)c(=O)n2n1CC[C@@H]1C(=NOCc3ccccc3)[C@H]3O[C@H]3[C@@H](O)[C@@H]12,0.141,-0.742 (inactive),0.692 (inactive),0.16 (inactive),1.87 (inactive),0.767,-0.0509,0.582,0.223,0.365
COc1ccc(O[C@H]2C=C[C@@H](c3ccccc3)O[C@@H]2CON=C2[C@H]3CCn4c(=O)n(-c5ccccc5)c(=O)n4[C@H]3[C@H](O)[C@@H]3O[C@H]23)cc1,0.185,-1.53 (inactive),1.92 (inactive),0.834 (inactive),-0.016 (inactive),0.836,-0.2,0.0461,0.066,0.536
COc1ccc(O[C@H]2C=C[C@@H](c3ccccc3)O[C@@H]2COC(=O)CCC(C)=NO[C@@H]2O[C@H](COC(C)=O)[C@@H](OC(C)=O)[C@H](OC(C)=O)[C@H]2OC(C)=O)cc1,0.0276,-0.178 (inactive),-0.333 (inactive),2.85 (inactive),0.847 (inactive),0.484,-0.106,0.495,0.21,0.918
O=C1CCCC(C2=CCCCC2=O)C1 (stereo not given),0.18,0.211 (inactive),0.0656 (inactive),0.019 (inactive),-0.222 (inactive),-0.15,-0.0288,0.217,0.37,0.626
CCOC(=O)[C@H](Cc1ccccc1)NC(=O)CCC1CC(OC(=O)NCc2cccc3ccccc23)CC2(CCCC(COC(=O)NCC(c3ccccc3)c3ccccc3)O2)O1 (stereo not given in full),0.177,-1.43 (inactive),-0.873 (inactive),0.286 (inactive),0.155 (inactive),0.164,-0.154,0.45,0.0748,0.613
Cn1c(=O)n2n(c1=O)[C@H]1[C@H](O)[C@@H]3O[C@@H]3C(=O)[C@H]1CC2,0.0242,0.0801 (inactive),0.0513 (inactive),-1.29 (inactive),-0.69 (inactive),0.924,-0.041,0.961,0.198,0.537
C=CC[C@@H]1C=C[C@H](ON=C(C)CCC(=O)OC[C@H]2O[C@H](C#Cc3ccccc3)C=C[C@@H]2Oc2ccc(C)cc2)[C@@H](CO)O1,0.0897,-0.273 (inactive),0.0915 (inactive),-0.306 (inactive),0.435 (inactive),0.635,-0.0375,0.569,0.185,0.795
CC(C)=NO[C@H](C)c1cn([C@H](CO)Cc2ccccc2)nn1,-0.179,-0.684 (inactive),0.159 (inactive),1.61 (inactive),0.112 (inactive),1.14,-0.0178,-0.232,0.015,-0.195
COc1ccc(COC(=O)NN=C2C[C@@H](O)[C@@H](O)[C@@H]3[C@@H]4C(=O)N(c5cccc(Oc6ccccc6)c5)C(=O)[C@@H]4CC[C@@H]23)cc1,-0.365,-0.201 (inactive),0.791 (inactive),2.15 (inactive),0.087 (inactive),0.519,-0.162,0.574,-0.101,-1.38
CCOC(=O)[C@H](Cc1ccccc1)NC(=O)CCC1CC(OC(=O)NCCc2ccc(F)cc2)CC2(CCCC(COC(=O)NCCOC)O2)O1 (stereo not given in full),1.58,-0.326 (inactive),-0.852 (inactive),0.473 (inactive),-0.728 (inactive),1.19,0.122,0.998,0.753,0.784
COC(=O)CC=C[C@@H](C)[C@@H](C=NOC(C)CN1CCCc2nc(C)c(C)cc21)OC (stereo not given in full),0.17,0.431 (inactive),0.764 (inactive),-0.64 (inactive),0.632 (inactive),1.21,0.098,0.254,0.0852,0.655
CC(C)=CCCC(C)=CCON=C1C[C@@H](O)[C@@H](O)[C@@H]2[C@@H]3C(=O)N(c4ccc(F)cc4F)C(=O)[C@@H]3CC[C@H]12,-0.112,-5.27 (inactive),-0.206 (inactive),-1.2 (inactive),-0.358 (inactive),0.0534,-0.0178,-0.37,0.171,1.01
CC(CCN1CCCc2nc(C)c(C)cc21)=NOC(C)CN1CCCCc2nc(C)c(C)cc21 (stereo not given),0.277,-0.466 (inactive),-0.624 (inactive),-0.31 (inactive),0.527 (inactive),0.666,0.0074,-0.109,0.631,1.05
CCCCC#C[C@@H]1C=C[C@H](Oc2cc(OC)c(OC)c(OC)c2)[C@@H](COC(=O)OCC)O1,-0.282,-0.721 (inactive),-0.264 (inactive),2 (inactive),-0.684 (inactive),-0.523,-0.173,-0.0251,-0.361,0.375
CCO[C@H](c1cc(OC)cc([N+](=O)[O-])c1OC)[C@H](C)C=CCC(=O)OC,-0.151,0.0843 (inactive),-0.0286 (inactive),-0.0684 (inactive),-0.893 (inactive),0.0571,-0.183,0.636,0.192,1.7
C[C@H]1CC[C@H]2C(=O)OC(CO)CN2[C@@H]1c1ccc(Br)cc1 (stereo not given in full),0.0096,0.131 (inactive),-1.21 (inactive),-0.527 (inactive),-1.43 (inactive),-0.281,-0.253,0.21,0.002,0.661
CCOC(=O)NN=C1C[C@@H](O)[C@@H](O)[C@@H]2[C@@H]3C(=O)N(c4ccc(F)cc4F)C(=O)[C@@H]3CC[C@@H]12,0.0054,0.176 (inactive),0.449 (inactive),-0.0211 (inactive),0.34 (inactive),0.309,-0.016,0.308,0.12,0.219
CCOC(=O)NN=C1C[C@@H](O)[C@@H](O)[C@@H]2[C@@H]3C(=O)N(c4cccc(Oc5ccccc5)c4)C(=O)[C@@H]3CC[C@@H]12,0.0449,-1.49 (inactive),0.362 (inactive),-0.201 (inactive),-0.252 (inactive),-0.343,-0.178,0.986,0.139,-0.438
COc1ccc(O[C@H]2C=C[C@@H](c3ccccc3)O[C@@H]2CON=C(C)C)cc1,-0.0515,0.361 (inactive),-0.385 (inactive),0.113 (inactive),0.177 (inactive),0.446,-0.004,-0.0422,-0.222,-0.114
CC(C)CON=C1C[C@@H](O)[C@@H](O)[C@@H]2[C@@H]3C(=O)N(C4CCCCC4)C(=O)[C@@H]3CC[C@H]12,0.298,0.0498 (inactive),-0.52 (inactive),1.7 (inactive),-0.061 (inactive),0.451,0.125,0.792,0.375,0.72
CCOC(=O)[C@H](Cc1ccccc1)NC(=O)CCC1CC(OC(=O)NCCc2ccc(F)cc2)CC2(CCCC(COC(=O)NCCc3ccccc3OC)O2)O1 (stereo not given in full),0.359,-0.131 (inactive),0.248 (inactive),0.198 (inactive),-0.099 (inactive),0.536,-0.0897,0.196,0.721,1.54
CCN1C(=O)[C@@H]2[C@H]3C(=CC[C@@H]2C1=O)C1(OCCCO1)[C@H]1O[C@H]1[C@H]3O,0.36,-8.11 (active),0.291 (inactive),0.196 (inactive),23.3 (active),1.13,0.0513,0.616,1.09,0.956
COC(=O)[C@H](C)NC(=O)CCC1CC(OC(=O)NCc2ccc3c(c2)OCO3)CC2(CCCC(COC(=O)NCC3CCCCC3)O2)O1 (stereo not given in full),0.283,-0.643 (inactive),-0.112 (inactive),0.104 (inactive),1.35 (inactive),0.543,-0.0719,0.174,0.433,1.72
COc1ccc(COC(=O)NN=C2C[C@@H](O)[C@@H](O)[C@@H]3[C@@H]4C(=O)N(Cc5ccccc5)C(=O)[C@@H]4CC[C@H]23)cc1,-0.419,-0.541 (inactive),0.43 (inactive),0.702 (inactive),-0.0005 (inactive),0.273,-0.753,-0.429,-0.186,-1.44
COCCNC(=O)OCC1CCCC2(CC(OC(=O)NCc3ccc4c(c3)OCO4)CC(CCC(=O)N[C@@H](C)C(=O)OC)O2)O1 (stereo not given in full),-0.0558,-0.773 (inactive),-0.0785 (inactive),-0.0755 (inactive),0.468 (inactive),0.303,-0.205,0.308,0.551,1.5
